Bim-Bcl-W – disrupts Bim peptide binding to human Bcl-W | Q92843 | bead-based flow cytometry | inhibition, % at 10 µM | actives 0.02% (n = 190,000);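 also: 0% = bound tracer without compound and 100% = peptide blocker; higher means less fluorescent Bim peptide bound to Bcl-W beads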
Target sequence (Q92843 whole entry, looked up): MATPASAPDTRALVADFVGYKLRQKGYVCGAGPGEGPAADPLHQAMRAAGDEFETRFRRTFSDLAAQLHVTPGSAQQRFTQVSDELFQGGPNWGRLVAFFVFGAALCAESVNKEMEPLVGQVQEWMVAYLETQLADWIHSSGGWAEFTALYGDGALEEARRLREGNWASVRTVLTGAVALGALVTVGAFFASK
Bcl-XL Bim block – inhibitors of Bim-Bcl-XL interaction, human; Q07817; Bim peptide-Bcl-XL binding, bead flow cytometry, fluorescence; inhibition, % at 10 µM; actives 0.04% (n = 190,000)
Bim-Bcl-2 – inhibitors of Bim-Bcl-2 interaction, human; actives 0.06% (n = 190,000); Bead-based flow cytometry, Bim peptide-Bcl-2 binding; P10415; inhibition, % at 10 µM; in the data active = inhibition above about 40%;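 also: 0% = no compound wells with probe peptide and 100% = reference peptide inhibitor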
Bcl-B Bim block – inhibitors of Bim-Bcl-B interaction, human; Q9HD36; bead-based flow cytometry, Bim peptide-Bcl-B binding; inhibition, % at 10 µM; actives 0.073% (n = 190,000);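 also: 0% = tracer peptide without compound and 100% = reference inhibitor peptide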
Target sequence (Q9HD36 whole entry, looked up): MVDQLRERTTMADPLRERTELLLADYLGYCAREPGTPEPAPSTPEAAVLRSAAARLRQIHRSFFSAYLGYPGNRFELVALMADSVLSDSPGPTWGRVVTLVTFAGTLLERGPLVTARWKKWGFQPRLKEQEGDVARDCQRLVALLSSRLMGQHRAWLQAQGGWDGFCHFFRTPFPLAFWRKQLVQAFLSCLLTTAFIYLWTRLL
Bfl-1 Bim block – inhibitors of Bim-Bfl-1 interaction, human. Q16548. AID 1008. Bead-based flow cytometry, Bim-Bfl-1 binding inhibition. inhibition, % at 10 µM. actives 0.12% (n = 190,000);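 also: 0% = wells without compound plus tracer and 100% = blocker peptide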
* marks the source's active call; other numbers are inactive results; . = not tested or not shown. Most compounds without a hit are left out; they make up all but 0.19% or so of the library. Rule as the data show it, unless noted: active = inhibition above about 40%.

SMILES	Bim-Bcl-W	Bcl-XL Bim block	Bim-Bcl-2	Bcl-B Bim block	Bfl-1 Bim block
Cc1cc(-c2csc(N)n2)c(C)n1C	30	21	36	70*	20
Cc1ccc2cc(C)c(Sc3nnnn3-c3ccccc3)nc2c1	28	42*	26	23	40*
CC(=O)OCCCNc1cc(Sc2ccc(C)cc2)c2nonc2c1[N+](=O)[O-]	1	-3	0	-10	-3
COc1cc(OC)c(OC)cc1/C=C/C(=O)c1ccc(NS(=O)(=O)c2ccc(C)cc2)cc1	1	0	-3	-4	0
Cc1cccn2c(=O)c3cc(C(N)=S)c(=N)n(CCCN4CCOCC4)c3nc12	16	9	7	48*	50*
O=C(NCCc1cccc(Cl)c1)c1cc([N+](=O)[O-])ccc1Cl	-1	0	1	-1	0
CCn1c(=O)c2c(nc3n2CCN3c2ccccc2)n(C)c1=O	3	4	2	3	-2
Cc1c(C(=O)Oc2ccc(-c3cnc4ccccc4n3)cc2)cccc1[N+](=O)[O-]	12	0	10	-11	40*
O=C1C(Nc2ccc(O)cc2)=C/C(=N/S(=O)(=O)c2cccs2)c2ccccc21	-2	-10	-3	-10	-8
CC(=O)N1CCN(C(=O)c2ccc(-n3c(C)ccc3C)cc2)CC1	6	10	17	41*	7
CN(Cc1cccs1)C(=O)CCc1c[nH]c2ccccc12	1	-1	48*	50*	20
COCCNC(=O)CN(Cc1cccs1)C(=O)CCC(=O)Nc1nccs1	-2	-4	0	-1	-3
O=C(Nc1cccc(Cl)c1)Nc1ccc(Cl)cn1	18	30	77*	72*	51*
COc1ccc(Cl)cc1NC(=S)NNC(=O)C1(C)CC1(Cl)Cl (centres undefined)	0	-1	-4	-9	-3
CN(C)c1ncc(C2=C(Cl)C(=O)C(N3CCCC3)=C(Cl)C2=O)s1	83*	48*	70*	46*	92*
COc1ccc(C(=O)C2CCCN(C3Cc4ccccc4C3)C2)c(OC)c1 (centres undefined)	0	-2	0	0	-4
Cc1cc(C)c(S(=O)(=O)/N=C2/C=C(SCC(=O)O)C(=O)c3ccccc32)cc1C	18	0	12	-12	56*
CC(=O)OCCNc1cc(Sc2nc3ccccc3[nH]2)c2nonc2c1[N+](=O)[O-]	9	0	2	0	44*
CNCc1ccccc1Sc1ccc(O)c(O)c1	21	6	17	1	46*
CC1Cc2ccccc2N1C(=O)c1ccc(N2CCCC2)c([N+](=O)[O-])c1 (centres undefined)	13	8	56*	72*	14
O=C(NCCCO)Nc1ccc2nc(-c3ccco3)c(-c3ccco3)nc2c1	46*	29	46*	28	65*
Cc1cc(C)c2c(=O)[nH]c(SCC(=O)c3ccc(C)c(C)c3)nc2n1	-1	-3	0	-1	-5
O=C(O)CC/C(=C\c1ccccc1[N+](=O)[O-])c1nc2ccccc2s1	0	-3	-1	0	0
O=C(Oc1ccc(-c2cnc3ccccc3n2)cc1)c1cc([N+](=O)[O-])ccc1Cl	1	-1	-7	-9	0
CC[n+]1c(/C=C/C=C/N(C(C)=O)c2ccccc2)sc2ccccc21	43*	.	.	2	9
SMILES	Bim-Bcl-W	Bcl-XL Bim block	Bim-Bcl-2	Bcl-B Bim block	Bfl-1 Bim block
COc1ccc(CNC(=S)Nc2ccccc2-c2ccccc2)cc1	-3	0	-2	0	4
CC(C)c1cccc(C(C)C)c1NC(=O)c1ccccc1	-1	-3	-3	-3	-6
O=C1N/C(=C/c2cccn2-c2ccccc2)C(=O)N1Cc1ccc(F)cc1	10	13	11	-57	42*
O=C(c1cc(=O)c2ccccc2o1)N1CCN(c2cccc(Cl)c2)CC1	3	0	-3	0	-8
Cc1cccc(N2C(S)=C(C#N)C(=O)NC2c2cccs2)c1 (centres undefined)	25	35	21	18	42*
C=CCNc1nc(=S)[nH]c2cc(OC)c(OC)cc12	12	19	3	16	1
O=C(Cc1ccccc1)Nc1ccc(NC(=O)c2cccs2)cc1Cl	0	0	-2	0	-5
O=C(Nc1ccc(N2CCOCC2)cc1)Nc1ccc2nc(-c3ccco3)c(-c3ccco3)nc2c1	14	6	5	0	29
Cc1ccc(-c2nc(CN(Cc3c(C)nn(C)c3C)C(C)C)c(C)o2)o1	-1	0	-2	-2	-5
COc1ccc(NC2SC(=O)N(C)C2=O)cc1 (centres undefined)	-1	-4	1	-6	-5
COc1ccccc1C(=O)N=Nc1c(O)[nH]c2ccc([N+](=O)[O-])cc12	27	44*	17	24	9
Cc1cc(-c2nnc(CCC(=O)NC(C)c3cccc4ccccc34)o2)no1 (centres undefined)	11	17	73*	78*	44*
O=C(CNC(=O)c1ccc(S(=O)(=O)N2CCCC2)cc1)N/N=C/c1ccc(Cl)cc1	-2	-4	-6	-6	-12
COc1ccc(Cl)cc1-n1c(C)cc(C(=O)O)c1C	4	-9	-13	-36	-11
CCCn1nnnc1SCC(=O)N1CCN(C(=O)c2ccco2)CC1	0	-8	-7	-5	-15
Cc1cc(C)n2nc(C(=O)OCC(=O)c3c[nH]c4ccccc34)nc2n1	2	0	-2	0	-1
Nc1ccc2c(c1)nc(Cc1ccccc1)n2CCO	0	1	-1	-4	-4
COc1ccc(Cl)cc1-n1c(C)cc(C=O)c1C	20	29	86*	84*	62*
CN(C1=C(NC(=O)c2ccccc2)C(=O)c2ccccc2C1=O)C1CCS(=O)(=O)C1 (centres undefined)	-4	-8	-6	-7	-7
Cc1ccc(CNc2ccc3c(c2)OCO3)cc1	18	2	10	-7	40*
O=C1c2ccccc2C(=O)N1c1cccc2cccnc12	24	36	30	23	40*
O=C(CSc1ccc2nnc(-c3ccccn3)n2n1)Nc1nccs1	27	40*	8	24	7
COc1ccc(-c2ccc(CCC(=O)O)n2NC(=O)c2cccs2)cc1	0	-7	-10	-8	-23
O=C(Nc1ccc2nc(-c3ccco3)c(-c3ccco3)nc2c1)NC1CC1	35	20	37	14	50*
CCOC(=O)C(NC(C)=O)C(=O)Nc1ccc(C)cc1C (centres undefined)	-2	-1	-2	-1	-4
O=C(N=Nc1c(O)[nH]c2ccc([N+](=O)[O-])cc12)c1cc(-c2ccccc2Cl)nc2ccccc12	-7	-4	-2	-8	-9
CCOC(=O)CSC1=NC(=O)/C(=C\c2ccc(Cl)cc2)S1	1	-2	-1	0	46*
Cc1ccc(Sc2c(C#N)c(-c3ccccc3)nn2C)cc1	10	8	78*	68*	47*
Cc1cc2nc(-c3ccc4c(c3)CCC4)ccn2n1	-1	-5	-1	-5	-5

Screens: PubChem, NMMLSC
